Reference: PMC9574860, “Chemical Toolkit for PARK7: Potent, Selective, and High-Throughput” (Journal of Medicinal Chemistry, 2022)
About 400 (5.1%) of roughly 7,900 compounds showed an effect of 50% or more. The sample as a whole holds a higher share of strong results than the screen did.

target: Parkinson's disease protein 7 (PARK7/DJ1) (human, UniProt Q99497); assay: primary screen, percent inhibition; read as competition with a fluorescent probe by fluorescence polarization; higher = more effect of the substance; conditions: 100 µM
Summary of the method: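 Fluorescence-polarization probe displacement (JYQ-107, 20 nM final, 2 h) after 2 h preincubation of PARK7 (0.2 μM final) with each fragment at 100 μM final. Read-out ex/em 480/520 nm; remaining activity derived from FP signal loss relative to reference controls.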

Parkinson's disease protein 7 (PARK7/DJ1), sequence (Q99497 whole entry, looked up, the tested form may be a part): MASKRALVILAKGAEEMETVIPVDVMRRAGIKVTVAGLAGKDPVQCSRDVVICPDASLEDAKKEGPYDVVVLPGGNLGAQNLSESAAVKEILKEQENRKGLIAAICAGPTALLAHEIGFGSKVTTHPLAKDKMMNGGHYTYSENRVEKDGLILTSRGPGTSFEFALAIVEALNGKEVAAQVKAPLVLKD

Going from `N#CC(=Cc1cnn(-c2ccccc2)c1)C(=O)O` to `CC(C)NC(=O)C(C#N)=Cc1cccc(O)c1`, the Inhibition % rises from 10.6% to 19.6%.

Going from `CN(C)C(=O)Sc1cnc2nccn2c1` to `Cn1ccnc1C(=O)CCl`, the Inhibition % rises from 3.18% to 32.3%.

Going from `CC1CCC(N(C)C(=O)CCl)CC1` (stereo not drawn) to `CN(C(=O)CCl)C1CC1`, the Inhibition % falls from 101% to -0.367%.

Compared with `CN(C(=O)CCl)C1CCS(=O)(=O)C1` (stereo not drawn), `CN(C(=O)CCl)C1CCCCC1` is higher in Inhibition %: 8.14% for the first, 92.5% for the second.

First: CN(CC1CC1)C(=O)CCl
Second: CN(CC1CCCCC1)C(=O)CCl
The Inhibition % of the first is higher: 50.3% for the first, 50% for the second.

Going from `CCN(C(=O)CCl)C1CCCCC1` to `CN(C(=O)CC1OCCCO1)C1CCCCC1`, the Inhibition % falls from 9.37% to 3.82%.

First: CN(CC12CC3CC(CC(C3)C1)C2)C(=O)CCl
Second: CN(Cc1cnn(C)c1)C(=O)CCl.Cl
The Inhibition % of the first is lower: 9.71% for the first, 20.6% for the second.

Going from `C=CC(=O)Nc1cccc2c1CN(CC(C)C)C2` to `C=CC(=O)Nc1ccc(F)c(F)c1`, the Inhibition % falls from 8.44% to 7.82%.

Compared with `O=C(c1ccc(S)nc1)N1CCCC1`, `Cl.O=C(CCl)c1csc(N2CCCCC2)n1` is lower in Inhibition %: 40.7% for the first, 2.02% for the second.

Going from `N#CN(Cc1nnc(C2CCC2)o1)c1ccc(F)c(Cl)c1` to `Cc1cc(C=C(C#N)C(=O)NCC2CCCO2)ccc1F` (stereo not drawn), the Inhibition % rises from -0.412% to 2.68%.

Compared with `C=CC(=O)N1CCC12CCOC2` (stereo not drawn), `C=CC(=O)NC1CCOC2(CCSC2)C1` (stereo not drawn) is lower in Inhibition %: 7.06% for the first, 6.26% for the second.

Going from `Cc1ccc(C(C)NC(=O)Cn2cnc(C#N)n2)cc1C` (stereo not drawn) to `Cc1ccc(NC(=O)C(C#N)=Cc2cn(C)cn2)c(C)c1`, the Inhibition % rises from 3.5% to 10.3%.

First: O=C(O)c1cc(S(=O)(=O)F)ccc1Cl
Second: Cc1ccc(S(=O)(=O)F)cc1C(=O)O
The Inhibition % of the first is lower: 7.95% for the first, 87.9% for the second.

Going from `Cc1ccc(S(=O)(=O)F)cc1` to `CC(=O)c1ccc(S(=O)(=O)F)cc1`, the Inhibition % rises from 2.62% to 34.9%.

First: Cc1cc(S(=O)(=O)F)ccc1C(=O)O
Second: COc1ccccc1C(=O)Nc1cccc(S(=O)(=O)F)c1
The Inhibition % of the first is higher: 85.1% for the first, 4.59% for the second.

Going from `Cc1cc(C)n(S(=O)(=O)N2CCCCC2)n1` to `COc1ccc(S(=O)(=O)n2ccc(C)n2)cc1C`, the Inhibition % falls from 7.02% to 2.32%.

Going from `O=C(Nc1cccc(S(=O)(=O)F)c1)C1(CF)CCC1` to `CCC1(C(=O)Nc2cccc(S(=O)(=O)F)c2)CCC1`, the Inhibition % falls from 95.8% to 93.8%.

First: O=C(Nc1cccc(S(=O)(=O)F)c1)C1(CF)CCOCC1
Second: COCC1(C(=O)Nc2cccc(S(=O)(=O)F)c2)CCCC1
The Inhibition % of the first is higher: 95.3% for the first, 94.3% for the second.

Going from `Cc1nn(C)c(Cl)c1C=CC(=O)N1CCC(C(=O)O)C1.Cl` (stereo not drawn) to `Cc1nc(C=CC(=O)N2CCC(C)(C(=O)O)C2)cs1` (stereo not drawn), the Inhibition % falls from 7.34% to 5.72%.

First: C=CC(=O)NCC1CC2(CCC2)CO1 (stereo not drawn)
Second: C=CC(=O)NC1CCCC1C(=O)NC (stereo not drawn)
The Inhibition % of the first is lower: 5.74% for the first, 9% for the second.

Going from `Cc1cccc(-n2nnnc2SC2CC(C)OC2=O)c1` (stereo not drawn) to `CCc1nccn1S(=O)(=O)c1ccc(Cl)c(C)c1`, the Inhibition % falls from 3.51% to 1.29%.

Compared with `Cn1cc(NS(=O)(=O)C=Cc2ccccc2Cl)cn1`, `Cn1cc(C(=O)CCl)cn1` is higher in Inhibition %: 28.6% for the first, 77.2% for the second.

Going from `CCn1cc(C2NC(=O)C23CCOCC3)cn1` (stereo not drawn) to `OC1(C2CO2)CCOCC1` (stereo not drawn), the Inhibition % rises from 2.01% to 7.63%.

Going from `CCN(C(=O)CCl)c1ccc(F)cc1` to `Cl.O=S(=O)(F)CCNc1ccc(F)cc1`, the Inhibition % rises from 31.3% to 36.8%.

Compared with `Cl.N[C@@H]1CC[C@H](CS(=O)(=O)F)C1` (racemic), `O=S(=O)(F)CC1CCOCC1` is lower in Inhibition %: 22.9% for the first, 10.5% for the second.

Compared with `CC(C)(C)OC(=O)N1CCCC(S(=O)(=O)F)C1` (stereo not drawn), `CC(C)(C)OC(=O)N[C@@H]1CC[C@H](CS(=O)(=O)F)C1` (racemic) is higher in Inhibition %: 10.7% for the first, 87.2% for the second.

Compared with `O=C(N[C@H]1CC[C@@H](CS(=O)(=O)F)C1)C1CCOCC1` (racemic), `COC(=O)C1CC(S(=O)(=O)F)CN1C(=O)C1CCOCC1` (stereo not drawn) is lower in Inhibition %: 77.4% for the first, 9.64% for the second.

Going from `CC(C)C1(c2ccccc2)CO1` (stereo not drawn) to `N#CSCc1nc2ccccc2[nH]1`, the Inhibition % rises from 4.43% to 24.5%.

Going from `COc1cc(SC#N)ccc1O` to `COc1cc(C=C(C#N)C(=O)NC(C)C)cc(Cl)c1O`, the Inhibition % falls from 15.4% to -0.272%.

Going from `CS(=O)(=O)OCC1CCCNC1=O` (stereo not drawn) to `COc1ccc(NCCS(=O)(=O)F)cc1.Cl`, the Inhibition % rises from 7.7% to 44.4%.

First: Cl.O=S(=O)(F)CCNc1ccc(Cl)cc1
Second: Cc1ccc(Cc2cnc(NC(=O)CCl)s2)cc1
The Inhibition % of the first is higher: 66% for the first, 7.26% for the second.

First: N#Cc1ccc2cc[nH]c2n1
Second: N#Cc1ccc2[nH]ccc2n1
The Inhibition % of the first is higher: 68.4% for the first, 18.7% for the second.

First: N#Cc1ccc(Cl)c(Cl)n1
Second: O=C(CCl)Nc1nc2ccc([N+](=O)[O-])cc2s1
The Inhibition % of the first is lower: 5.12% for the first, 6.68% for the second.

First: Cl.NC1C=CS(=O)(=O)C1 (stereo not drawn)
Second: Nc1ccc(N2CCC2=O)cc1
The Inhibition % of the first is lower: 9.63% for the first, 16.5% for the second.

First: NC(=O)c1c(NC(=O)CCl)sc2c1CCC2
Second: O=C(CCl)Nc1ncc([N+](=O)[O-])s1
The Inhibition % of the first is lower: 38.6% for the first, 96.3% for the second.

First: Cn1nncc1C(=O)CCl
Second: Cn1nccc1C(=O)CCl
The Inhibition % of the first is higher: 82.2% for the first, 15.4% for the second.

Compared with `Cn1ccc(C(=O)CCl)c1`, `Cn1cccc1C(=O)CCl` is lower in Inhibition %: 49% for the first, 8.03% for the second.

First: CCn1ncc(C(=O)CCl)n1
Second: Cn1ncc(C(=O)CCl)n1
The Inhibition % of the first is lower: 87.8% for the first, 95.3% for the second.

Compared with `CCn1nc(C)c(C(=O)CCl)n1`, `C=CC(=O)NCCCc1cnn(C)n1` is lower in Inhibition %: 13.1% for the first, 5.99% for the second.

Compared with `CC1(C)OB(c2cccc(CN3CCOCC3)c2)OC1(C)C.Cl`, `COc1ccc(C2=NC(=Cc3csc(C)n3)C(=O)O2)cc1` is lower in Inhibition %: 25.8% for the first, 14.1% for the second.

For `N#CN(Cc1ccc(C(N)=O)cc1)c1ccc(F)cc1`, the Inhibition % was 3.09%.
